Test results reported in PubChem BioAssay (NCATS).
“And” between values parts separate entries of the source, which are not always exact repeats. Identical values can stand only once. Records with an inconclusive call do not appear. The source made the active and inactive calls. The call rests on the fitted dose curve; in most records, active means well fitted inhibition curve with a large enough effect; inconclusive means small, poorly fitted or top-dose-only effect; inactive means flat fitted curve, though single readings scatter.

Key:
KB-3-1 = experiment: Cytotoxic Profiling of Annotated Libraries Using Quantitative High-Throughput Screening (AID 1296008); settings: Five cell lines viability, CellTiter-Glo ATP luminescence, 48-72 h; max response: stronger effect = lower value
In short: (§1)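 Cells exposed to compounds for 48 or 72 hr at 37 degrees Celsius. Viability read as ATP-coupled luminescence with CellTiter-Glo after 10 min at room temperature.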

NIH3T3 [1] = experiment: as above; settings: Five cell lines viability, CellTiter-Glo ATP luminescence, 48-72 h; max response: stronger effect = lower value
In short: as §1

HACAT = experiment: qHTS assay to identify novel small-molecules to repurpose for Merkel cell carcinoma treatment (AID 1296009); settings: MCC and control cell lines, CellTiter-Glo viability, 72 h; at 44.8 µM (top of the series) unless noted
In short: (§2)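 Cells were treated for 72 hr at 37 degree celsius with compounds in 8- or 11-point dose response. Viability was read by CellTiter-Glo luminescence, normalized to no-cell (cytotoxicity) and DMSO controls.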

HEK293T = experiment: as above; settings: MCC and control cell lines, CellTiter-Glo viability, 72 h; at 44.8 µM (top of the series) unless noted
In short: as §2

MCC-13 = experiment: as above; settings: MCC and control cell lines, CellTiter-Glo viability, 72 h; series mostly up to 46 µM
In short: as §2

MKL-1 = experiment: as above; settings: MCC and control cell lines, CellTiter-Glo viability, 72 h; series mostly up to 46 µM
In short: as §2

MKL-2 = experiment: as above; settings: MCC and control cell lines, CellTiter-Glo viability, 72 h; series mostly up to 46 µM
In short: as §2

UISO = experiment: as above; settings: MCC and control cell lines, CellTiter-Glo viability, 72 h; series mostly up to 46 µM
In short: as §2

MCC-26 = experiment: as above; settings: MCC and control cell lines, CellTiter-Glo viability, 72 h; series mostly up to 46 µM
In short: as §2

NIH3T3 [2] = experiment: as above; settings: MCC and control cell lines, CellTiter-Glo viability, 72 h; at 44.8 µM (top of the series) unless noted
In short: as §2
Further: nearly all actives have a fitted effect of over 60% in size.
On the % scale 0 is the no-effect control and ±100 the full control effect.

CN1CC(=O)N/C1=N/C(=O)Nc1cccc(Cl)c1
inactive: max response (KB-3-1) 1.15% and -4.39% | max response (NIH3T3 [1]) -0.466% | outcome (HACAT) | outcome (HEK293T) | Potency (MCC-13) | Potency (MKL-1) | Potency (MKL-2) | Potency (UISO)

N=C(N)N
inactive: max response (KB-3-1) -12.6% | outcome (NIH3T3 [1]) | outcome (HACAT) | outcome (HEK293T) | Potency (MCC-13) | Potency (MCC-26) | Potency (MKL-1) | Potency (MKL-2) | outcome (NIH3T3 [2]) | Potency (UISO)

Cc1onc(-c2c(F)cccc2Cl)c1C(=O)N[C@@H]1C(=O)N2[C@@H]1SC(C)(C)[C@@H]2C(=O)O
inactive: max response (KB-3-1) 3.63% and 6.4% | outcome (KB-3-1) | max response (NIH3T3 [1]) -7.78% | outcome (HEK293T)

COC(=O)[C@H]1[C@H]2C[C@@H]3c4[nH]c5cc(OC)ccc5c4CCN3C[C@H]2C[C@@H](OC(=O)/C=C/c2cc(OC)c(OC)c(OC)c2)[C@@H]1OC
inactive: max response (KB-3-1) -8.17% | outcome (KB-3-1) | outcome (NIH3T3 [1]) | outcome (HACAT) inactive [at 17.4 µM] | outcome (NIH3T3 [2]) inactive [at 17.4 µM]

O=C(O)[C@H](O)[C@@H](O)[C@H](O)[C@H](O)CO
inactive: max response (KB-3-1) 1.75% and -7.15%

c1ccc(CCNc2nc(-c3ccccc3)cs2)cc1
inactive: max response (KB-3-1) -17.2% | max response (NIH3T3 [1]) -13.6% | outcome (HACAT) | Potency (MCC-13) | Potency (MCC-26) | Potency (MKL-1)

CN1CCN(c2cc3c(nn2)Oc2ccccc2N3C)CC1
inactive: max response (KB-3-1) -19.4% | max response (NIH3T3 [1]) -0.755% | outcome (HACAT) inactive [at 17.4 µM] | outcome (HEK293T) inactive [at 17.4 µM] | Potency (MCC-13) | Potency (MKL-1) | Potency (MKL-2) | Potency (UISO)

CN1[C@@H](CC(=O)c2ccccc2)CCC[C@H]1C[C@H](O)c1ccccc1
inactive: max response (KB-3-1) -11.5%

CCCCCCCCCCCC(=O)[O][Sn]([CH2]CCC)([CH2]CCC)[O]C(=O)CCCCCCCCCCC
inactive: max response (KB-3-1) -5.63% | max response (NIH3T3 [1]) 4.84% | outcome (HACAT) | Potency (MCC-13) | Potency (MCC-26) | Potency (MKL-1) | Potency (MKL-2) | Potency (UISO)

CC(=O)O[C@H]1C[C@@]2(C)[C@@H](C[C@@H](O)[C@H]3[C@@]4(C)CC[C@@H](O)[C@@H](C)[C@@H]4CC[C@@]32C)/C1=C(\CCC=C(C)C)C(=O)O
inactive: max response (KB-3-1) -11.2% | outcome (KB-3-1) | outcome (NIH3T3 [1]) | outcome (NIH3T3 [2])

O=C(O)COc1ccc(C(=O)c2cccs2)c(Cl)c1Cl
inactive: max response (KB-3-1) -1.65% and 4.87%

O=C(Nc1ccc(C(=O)O)c(O)c1)c1ccccc1
inactive: max response (KB-3-1) -1.99% | max response (NIH3T3 [1]) -1.76% | outcome (HACAT) | outcome (HEK293T) | Potency (MCC-13) | Potency (MCC-26) | Potency (MKL-1) | Potency (MKL-2) | Potency (UISO)

CC1(C)S[C@@H]2[C@H](NC(=O)[C@H](NC(=O)N3CCN(S(C)(=O)=O)C3=O)c3ccccc3)C(=O)N2[C@H]1C(=O)O
inactive: max response (KB-3-1) 1.37% | outcome (KB-3-1) | outcome (NIH3T3 [1]) | outcome (HACAT) | outcome (NIH3T3 [2])

CC(C)OC(=O)c1cc(C(=O)OC(C)C)cc([N+](=O)[O-])c1
inactive: max response (KB-3-1) 2.68% | max response (NIH3T3 [1]) -2.82% | outcome (HACAT) inactive [at 92 µM] | Potency (MCC-13) | Potency (MCC-26) | Potency (MKL-1) | Potency (MKL-2) | Potency (UISO)

CC(N)C(=O)OC(C)(C)Cc1ccc(Cl)cc1 (stereo unspecified)
inactive: max response (KB-3-1) 3.19% | max response (NIH3T3 [1]) -1.5% | outcome (HACAT) | Potency (MCC-13) | Potency (MKL-1) | Potency (MKL-2) | Potency (UISO)

CC(C)Cc1ccc([C@H](C)C(=O)O)cc1
inactive: max response (KB-3-1) -10.1%

O=C(O)[C@H](CC(=O)N1C[C@H]2CCCC[C@H]2C1)Cc1ccccc1
inactive: max response (KB-3-1) -7.55% and -0.116% | max response (NIH3T3 [1]) 3.24%

O=C(Nc1ccc2c(c1)CCN(Cc1ncn[nH]1)C2)c1ccccc1-c1ccc(C(F)(F)F)cc1
inactive: max response (KB-3-1) 1.94%

C[N+](C)(C)CCOP(=O)(O)OP(=O)([O-])OC[C@H]1O[C@@H](n2ccc(N)nc2=O)[C@H](O)[C@@H]1O
inactive: max response (KB-3-1) 10.6% and -5.11%

O=C(O)CC1CC(c2ccccc2)=NO1 (stereo unspecified)
inactive: outcome (KB-3-1) | max response (NIH3T3 [1]) -6.76%

CC1(C)C[C@@H]1C(=O)N/C(=C\CCCCSC[C@H](N)C(=O)O)C(=O)O
inactive: max response (KB-3-1) 4.27% and -2.38%

C#CC1(O)CC[C@H]2[C@@H]3CCC4=CCCC[C@@H]4[C@H]3CC[C@@]21C (stereo partly specified)
inactive: max response (KB-3-1) -2.21% | max response (NIH3T3 [1]) -0.384% | outcome (HACAT) | outcome (HEK293T) | Potency (MCC-26)

Nc1ccc(O)c(C(=O)O)c1
inactive: max response (KB-3-1) 2.58% | outcome (NIH3T3 [1]) | outcome (HACAT) | Potency (MCC-13) | Potency (MKL-1) | Potency (MKL-2) | outcome (NIH3T3 [2]) | Potency (UISO)
